Assay results as given in PubChem BioAssay AID1254 (The Scripps Research Institute Molecular Screening Center, 2008).
The whole screen tested about 1,200 compounds, of which about 250 (21%) were called active. The list is a sample of the results. Values without a mark were called inactive. Rule as the data show it: active = inhibition above about 20%; inactive = the rest.

Target: Neuropeptide Y receptor type 1 (Homo sapiens) (UniProt P25929)
Test: blockers of human NPY-Y1 signalling – HEK293-CNG cells, membrane potential fluorescence, triplicate, confirmation (AID 1254);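 also: 0% = vehicle with agonist plus stimulus and 100% = stimulus alone without agonist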
Settings: cAMP, at 3.6 µM, active compounds read high, NPY challenge against isoproterenol-raised cAMP

Chain of Neuropeptide Y receptor type 1 (Homo sapiens) (P25929 whole entry, looked up): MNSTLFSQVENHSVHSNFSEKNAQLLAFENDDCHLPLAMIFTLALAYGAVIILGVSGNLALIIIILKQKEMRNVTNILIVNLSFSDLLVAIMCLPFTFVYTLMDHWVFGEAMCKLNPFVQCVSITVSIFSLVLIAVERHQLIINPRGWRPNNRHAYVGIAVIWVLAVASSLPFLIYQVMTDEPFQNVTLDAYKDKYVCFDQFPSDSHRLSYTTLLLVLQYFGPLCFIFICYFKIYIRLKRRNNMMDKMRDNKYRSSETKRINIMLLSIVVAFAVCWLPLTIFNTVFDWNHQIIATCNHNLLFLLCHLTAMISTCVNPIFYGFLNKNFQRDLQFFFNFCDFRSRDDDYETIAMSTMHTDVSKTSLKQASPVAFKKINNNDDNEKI

SMILES	inhibition
Clc1ccccc1-c1cc(COc2ccc3ccccc3c2)no1	13.6%
Cc1ccc(-c2cc(C(=O)N3CCc4ccccc4C3)no2)cc1	10.9%
c1ccc(-c2ccccc2OCCN2CCCCC2)cc1	4.72%
COc1ccc(CCN(C(=O)COc2ccccc2)c2nc(-c3ccccc3)cs2)cc1OC	13.1%
COc1ccc(C2Nc3ccccc3C(=O)N2Cc2ccccc2)cc1Cn1nnc2ccccc21 (stereo not drawn)	11.8%
CCCOc1ccc2c3c(c(=O)oc2c1OCCC)CCC3	5.13%
COc1ccc(C(c2nnnn2C2CCCCC2)N2CCN(c3ccccc3F)CC2)cc1 (stereo not drawn)	15%
COc1cc2c(C(=O)N3CCN(C)CC3)c(CSc3ccccc3)n(C)c2cc1Br	20.6% (active)
C/C(=N\NC(=S)NCc1ccccc1)c1ccc(Cl)cc1	4.98%
CCCCn1nc(C(=O)N2CCc3ccccc32)c2ccccc2c1=O	3.55%
Cc1ccc(SCCC(=O)OCC(=O)Nc2ncc(Cl)cc2Cl)cc1	5.19%
Cc1ccc2nc(-c3ccccn3)cc(C(=O)Nc3ccc4c(c3)OCO4)c2c1	27% (active)
COc1ccc(C(=O)CSc2nnc(COc3ccccc3)n2Cc2ccco2)cc1	5.39%
O=C(/C=C/c1ccco1)Nc1cccc(-c2nc3ccccc3[nH]2)c1	2.58%
OC(COCCC12CC3CC(CC(C3)C1)C2)CN1CCCCC1 (stereo not drawn)	3.08%
CCCOC(=O)c1[nH]c2c(c1C)C(=O)CC(c1cccs1)C2 (stereo not drawn)	7.07%
O=C(NCCCN1CCOCC1)c1cnn2c(-c3ccccc3)cc(-c3ccccc3)nc12	25% (active)
CC1CN(CCCOc2ccccc2-c2ccccc2)CC(C)O1 (stereo not drawn)	2.5%
CS(=O)(=O)N1CCCC(C(=O)N2CCOCC2)C1 (stereo not drawn)	-0.5%
O=C(CN1CCN(c2ncc(C(F)(F)F)cc2Cl)CC1)Nc1ccc2c(c1)OCO2	12.4%
CCOC(=O)CSc1nc2c(sc(=S)n2CCc2ccccc2)c(=O)n1Cc1ccco1	18.3%
CC(C)Cn1cnc2c1c(=O)n(CC(O)c1ccccc1)c(=O)n2CC(C)C (stereo not drawn)	-1.75%
COC(=O)C1=C(Nc2ccc(C)cc2)C=C(C)C(C(=O)OC)C1c1ccc(F)cc1 (stereo not drawn)	19%

SMILES	inhibition
CCCC(=O)Nc1nc2ccc(NC(=O)c3c(F)c(F)c(OC)c(F)c3F)cc2s1	6.69%
O=C(Cc1cccs1)N(CC1CCCO1)C1(C(=O)NC2CCCCC2)CCCCC1 (stereo not drawn)	9.42%
O=C1c2cccnc2C(Nc2ccc(S(=O)(=O)N3CCCCCC3)cc2)N1Cc1ccccc1 (stereo not drawn)	0.2%
O=C(CSc1nnnn1C1CCCC1)Nc1ccc2c(c1)OCCO2	10.8%
Cc1ccc(Cn2c(NC(=O)c3ccco3)nc3ccccc32)cc1	17.4%
CC(Nc1nc(N2CCN(CCO)CC2)nc2ccccc12)c1ccccc1 (stereo not drawn)	4.06%
Cc1ccc(C(=O)N/C(=C/c2ccc(-c3cccc([N+](=O)[O-])c3)o2)C(=O)NCCCN(C)C)cc1	9.75%
Fc1ccc(-c2nnc(CSc3nnc(-c4ccc5c(c4)OCO5)o3)o2)cc1	10.1%
Cc1nc(-c2ccccc2)sc1C(=O)/C=C/c1ccccc1	7.83%
CCCCCCCCn1c2c(c(=N)c3c1CCC3)CCCC2	64.7% (active)
CCOC1CCCCC1NS(=O)(=O)c1ccc(Cl)cc1 (stereo not drawn)	-0.15%
COc1ccccc1C1C2=C(COC2=O)Nc2cc3c(cc21)OCO3 (stereo not drawn)	2.86%
Cc1ccccc1Nc1scc(-c2ccc(Br)cc2)[n+]1-c1ccccc1C	18.4%
CCN1CCN(CCNC(=O)c2ccc(/C=C3/Sc4ccccc4N(Cc4cccc(C)c4)C3=O)cc2)CC1	14.5%
CCC(=O)c1c[nH]c(C(=O)NCC2CCCO2)c1 (stereo not drawn)	0.28%
O=C(CSc1nc2cc3c(cc2c(=O)n1CCC1=CCCCC1)OCO3)NCc1ccco1	4.77%
Cc1ccc(C(=O)C[n+]2cc(-c3ccccc3)n3c2CCCCC3)cc1	22.1% (active)
CC(=O)OC(C)C[N+](C)(C)C (stereo not drawn)	15.3%
COC(=O)c1ccc(COC(=O)c2c(C)nn(Cc3ccccc3Cl)c2Cl)o1	7.48%
Cc1ccc(N2C(=O)C3N=NN(CC(=O)N4N=C(c5cccc6ccccc56)CC4c4ccccc4)C3C2=O)cc1 (stereo not drawn)	0.57%
CCOC(=O)c1nn(-c2cccc(C)c2)cc1C(=O)c1ccccc1	5.58%
c1ccc2c(NC3C4CC5CC(C4)CC3C5)nc(N3CCOCC3)nc2c1 (stereo not drawn)	25.2% (active)
COC(=O)c1ccc(C(NC(=O)OCc2ccccc2)/C(C)=C/[C@@H](C)C(=O)NCc2ccc(OC)c(OC)c2)cc1 (stereo partly drawn)	15.9%

SMILES	inhibition
NC(N)=N/N=C/c1ccc(OCc2ccc(Cl)cc2Cl)cc1	11.7%
CCCSc1nc(NCc2ccco2)c2c3c(sc2n1)COC(C)(CC)C3 (stereo not drawn)	10.4%
CC(=O)N1CC(C)c2scc(C)[n+]2-c2ccccc21 (stereo not drawn)	-0.57%
CCCCc1c(O)nc2n(c1=O)CCS2	1.41%
O=S(=O)(O)c1nc2ccccc2n1Cc1ccc(Cl)cc1	5.94%
Cc1ccc(/C=N/NC(=O)COc2ccccc2-c2ccccc2)cc1	11.6%
O=C(c1cc(-c2ccc(O)cc2)on1)N1CCCc2ccccc21	2.54%
CN(C)CCCCCN(C)Cc1cc2ccccc2o1	9.51%
CCc1ccc(CNC(=O)C2CCCN(c3nc4ccccc4o3)C2)cc1 (stereo not drawn)	13.2%
CC(Oc1ccc2ccccc2c1)C(=O)NNC(=S)NC(=O)c1ccco1 (stereo not drawn)	10.5%
COc1ccccc1N1CCN(C(=O)CN(Cc2ccc(Cl)cc2)S(C)(=O)=O)CC1	11.6%
CCS(=O)(=O)n1nc(-c2ccccc2)nc1SCc1ccccc1	13.5%
CCCCCCC(=O)Nc1nc(C)c(-c2csc(Nc3cccc(OC)c3)n2)s1	17.8%
COc1cccc(CNCCc2c[nH]c3ccccc23)c1OCc1ccccc1F	9.73%
O=C(NCCc1ccc2c(c1)OCCO2)c1cc2ccccc2o1	13.2%
Cc1cc(C(C)(C)C)oc1C(=O)N(CC(=O)NC1CCCC1)Cc1ccc(Cl)cc1	25.8% (active)
OCC1(CCc2ccccc2)CCN(Cc2ccc3nsnc3c2)CC1	9.69%
CC(C)(C)NCc1cc(Br)ccc1OC1CCCC1	21.6% (active)
Cc1cc(C)c2[nH]c(=O)c(CN(Cc3ccccc3)C(=S)NCCCN(C)C)cc2c1	15.2%
CCOC(=O)N1CCN(S(=O)(=O)c2ccc(C(=O)Nc3ccc(F)cc3F)cc2)CC1	2.56%
Oc1ccc(-c2[nH]ncc2-c2nc3ccccc3s2)c(O)c1	53% (active)
COc1ccc(-c2[nH]nc(-c3ccccc3)c2-c2nc3ccccc3[nH]2)cc1	13.6%
